Most compounds without a hit are left out; they make up all but 4.5% or so of the library.
Jurkat NFkB inh = lowers PMA/ionomycin-induced NF-kB signal in Jurkat cells; AID 435003; 330,000 compounds, 0.53% hits; inhibition, % at 4 µM; PMA/ionomycin-induced NF-kB luciferase reporter, luminescence; in the data active = inhibition above about 50%
697 NFkB inh = lowers PMA/ionomycin-induced NF-kB signal in 697 B cells | inhibition, % at 4 µM | 330,000 compounds, 0.33% hits | 697 B-cell NF-kB luciferase reporter, 16 h | AID 435022; in the data active = inhibition above about 35%
Beta apoptosis = blocks beta cell apoptosis | INS-1E cytokine-induced death, ATP luminescence, 48 h; percent of positive-control rescue, neutral wells zero | protection from apoptosis, % (concentration not given with the values) | 300,000 compounds, 0.8% hits | AID 435005;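 active = Every replicate reaches about 75%, or at least half do and their mean reaches it too, limit read from the data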;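 also: 0% = cytokine-treated negative control wells and 100% = positive control rescue; higher means more ATP so stronger rescue from cytokine killing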
Gli-Sufu antag = antagonists of Gli-Sufu signaling; AID 588413; 340,000 compounds, 0.74% hits; inhibition, % at 5 µM; Sufu-KO-LIGHT fibroblasts, Gli luciferase reporter luminescence;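 active = inhibition above about 55%, limit read from the data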;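 also: 0% = DMSO-treated cells and 100% = wells with medium but no cells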
Mdm2-MdmX inh = inhibitors of human Mdm2/MdmX interaction; inhibition, % at 8 µM; 330,000 compounds, 3% hits; O15151+Q00987; SaOS-2 split-luciferase Mdm2/MdmX complementation, luminescence;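 active = inhibition of at least 50% at 8 µM in the primary screen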
Target sequence (O15151 whole entry, looked up): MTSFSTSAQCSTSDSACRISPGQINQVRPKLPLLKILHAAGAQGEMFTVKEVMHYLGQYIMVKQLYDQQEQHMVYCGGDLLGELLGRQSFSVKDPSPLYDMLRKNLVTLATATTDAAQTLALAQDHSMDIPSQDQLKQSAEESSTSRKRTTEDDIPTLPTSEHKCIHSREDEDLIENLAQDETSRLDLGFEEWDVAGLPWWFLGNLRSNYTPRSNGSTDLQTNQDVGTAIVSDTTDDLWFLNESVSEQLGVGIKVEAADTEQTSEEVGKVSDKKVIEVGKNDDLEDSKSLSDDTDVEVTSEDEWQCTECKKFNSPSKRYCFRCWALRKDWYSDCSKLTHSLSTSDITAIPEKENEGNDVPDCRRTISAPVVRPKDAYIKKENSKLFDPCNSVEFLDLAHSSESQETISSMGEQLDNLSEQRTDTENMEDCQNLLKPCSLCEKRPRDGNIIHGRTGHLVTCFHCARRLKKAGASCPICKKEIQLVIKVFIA
Target sequence (Q00987 whole entry, looked up): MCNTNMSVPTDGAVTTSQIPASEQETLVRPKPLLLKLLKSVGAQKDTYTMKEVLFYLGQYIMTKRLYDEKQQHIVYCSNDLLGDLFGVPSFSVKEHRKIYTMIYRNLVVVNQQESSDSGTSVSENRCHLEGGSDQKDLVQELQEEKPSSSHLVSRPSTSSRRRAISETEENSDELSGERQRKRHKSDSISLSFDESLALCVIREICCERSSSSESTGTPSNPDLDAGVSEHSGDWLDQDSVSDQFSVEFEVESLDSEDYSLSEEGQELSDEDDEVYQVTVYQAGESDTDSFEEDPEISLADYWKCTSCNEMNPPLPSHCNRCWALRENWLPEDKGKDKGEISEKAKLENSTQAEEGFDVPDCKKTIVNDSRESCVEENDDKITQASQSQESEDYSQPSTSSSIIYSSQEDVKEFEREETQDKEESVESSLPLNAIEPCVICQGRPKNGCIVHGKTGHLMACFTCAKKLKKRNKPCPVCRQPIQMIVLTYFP
CSC inhib = blocks cancer stem cells | inhibition, % at 7.5 µM | cancer stem cell-like cells viability, luminescence | 300,000 compounds, 1.1% hits; in the data active = inhibition above about 75%; tested in HMLE shEcad cells
Mdm2-MdmX conf = confirmation of human Mdm2/MdmX interaction inhibitors. shares compounds with Mdm2-MdmX inh. Mdm2-MdmX binding, luminescent assay. inhibition, % at 8 µM. 10,000 compounds, 55% hits. AID 489028; in the data active = inhibition above about 40%
Full FLuc ctr = counter-screen for Mdm2/MdmX inhibitors: full-length luciferase; shares compounds with Mdm2-MdmX inh; SaOS-2 full-length luciferase counterscreen, luminescence; inhibition, % at 8 µM; 6,200 compounds, 77% hits; AID 504607;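 active = mean inhibition at 8 µM reaching about 37%, which flags the compound as non-specific, limit read from the data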;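 also: p53-null SaOS-2 cells with luciferase driven by a doxycycline-inducible promoter; compound on cells about two nights before reading with doxycycline added after day one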
Numbers without * were called inactive; ? = inconclusive; . = no result given.

SMILES	Jurkat NFkB inh	697 NFkB inh	Beta apoptosis	Gli-Sufu antag	Mdm2-MdmX inh	CSC inhib	Mdm2-MdmX conf	Full FLuc ctr
COc1c(Br)cc([N+](=O)[O-])c(OC)c1C(=O)NC(=O)Nc1cc(Cl)cc(Cl)c1	30	-40	.	2	85*	.	79*	85*
CC1CC(C)CN(c2ncc3c(n2)CC(c2ccc(Cl)cc2)CC3=O)C1 (stereo not given)	-1	-24	0	7	18	17	.	.
Cc1nc2ccc([N+](=O)[O-])cc2c(=O)n1Cc1ccc([N+](=O)[O-])cc1	8	28	3	9	20	-9	.	.
Cc1ccc2c(C(=O)CCl)c(C)[nH]c2c1	11	7	-44	3	92*	22	77*	60*
Cc1ccc(S(=O)(=O)c2nc(S(C)(=O)=O)sc2N2CCCCCC2)cc1	4	-24	-12	48	-10	15	.	.
Cc1occc1C(=O)N1CCN(S(=O)(=O)c2ccc(F)cc2)CC1	-6	10	-3	4	-31	-13	.	.
CC(=O)N1CCc2cc(S(=O)(=O)NC(C)c3ccccc3)ccc21 (stereo not given)	14	-32	7	27	12	3	.	.
O=C(c1cccs1)N1CCc2c([nH]c3ccccc23)C1c1ccc(Cl)cc1 (stereo not given)	10	-127	15	4	73*	6	58*	97*
CCc1ccc(NC(=O)CSC2=C(C#N)C(c3ccco3)C3=C(CCCC3=O)N2)cc1 (stereo not given)	-10	-20	-8	4	9	37	.	.
Cc1ccc(C(=O)NNc2c3ccccc3nc3ccccc23)cc1	-24	11	15	11	1	7	.	.
COc1ccc2cc1Oc1ccc(cc1)C[C@H]1c3cc(c(OC)cc3CCN1C)Oc1c(OC)c(OC)cc3c1[C@@H](C2)N(C)CC3	-3	6	3	12	100*	-6	90*	60*
CCOc1ccc(N(Cc2cc3ccc(C)cc3[nH]c2=O)S(=O)(=O)c2ccccc2)cc1	42	-71	5	0	59*	-14	58*	55*
O=S(=O)(Nc1nc2ccccc2nc1Nc1cccc(S(=O)(=O)N2CCCCC2)c1)c1ccccc1	-2	-32	57	45	82*	124*	79*	43*
Cc1ccc2c(c1)[C@H]1[C@H](CO2)[C@H](c2ccccc2)[C@]2(C)C(=O)Nc3cc(F)ccc3C(=O)N12	30	13	19	6	58*	.	30	.
Cc1cccc(CC(Cc2nc3ccccc3[nH]2)c2nc3ccccc3[nH]2)c1 (stereo not given)	-10	6	2	-9	75*	-13	4	.
CCn1c(=S)sc2c(=O)n(CC(=O)Nc3ccccc3C(F)(F)F)c(C)nc21	-6	20	-1	0	53*	-9	6	.
O=C(Cc1ccc(S(=O)(=O)N2CCOCC2)s1)NCCOc1ccccc1	5	5	-3	-2	-7	-6	.	.
Cc1ccc2sc(NC(=O)CSc3nc(C)cc(C)c3C#N)nc2c1	-128	-67	5	-93	-58	.	.	.
Cc1ccc(Cc2c(C)c(C#N)c3[nH]c4ccccc4n3c2=O)cc1	3	-28	77*	44	65*	32	55*	36
Cc1cc(C)nc(N/C(=N\S(=O)(=O)Cc2ccccc2)Nc2ccccc2Br)n1	6	-53	-4	8	52*	33	55*	104*
COc1ccccc1CNC(=O)CCCOc1cc(=O)n(C)c2ccccc12	3	-2	1	14	59*	0	34	.
CCN1C(=O)[C@H]2[C@@H](c3ccc(-c4ccc(Cl)c(Cl)c4)c(OC)c3)N3CCCC[C@@]3(C(=O)OC)[C@H]2C1=O	5	7	-2	-8	66*	.	13	.
CN(C(=O)c1nc(-c2ccccc2)n(-c2ccccc2)n1)C1CCS(=O)(=O)C1 (stereo not given)	3	11	-4	13	13	0	.	.
O=C(CN1CCOCCOCCOCC1)Nc1ccccc1	-8	19	0	-6	11	-8	.	.
FC(F)(F)c1nnc2c(Sc3ccccc3)nc3ccccc3n12	16	-58	-29	-5	68*	10	23	.
SMILES	Jurkat NFkB inh	697 NFkB inh	Beta apoptosis	Gli-Sufu antag	Mdm2-MdmX inh	CSC inhib	Mdm2-MdmX conf	Full FLuc ctr
O=C(CCl)N1CCN(C(=O)C2COc3ccccc3O2)CC1 (stereo not given)	10	27	-30	-13	67*	-8	30	.
O=C(OCc1cccc(F)c1)c1cc2ccccc2cc1O	10	13	-4	2	-7	1	.	.
NC(=O)C(C(=O)/C=C/c1ccc(Cl)cc1)=C1SCCS1	14	2	-34	3	92*	43	82*	49*
COC(=O)c1cn(-c2ccccc2)nc1C(=O)OC	-2	-25	0	-1	12	20	.	.
COc1ccc(COc2cc(-c3cccc(OC)c3)nc3ccc(NC(=O)c4ccc(Cl)cc4)cc23)cc1	6	6	9	3	28	41	.	.
CCN(C(=O)c1ccc(S(=O)(=O)N2CCCCC2)cc1)C1CCS(=O)(=O)C1 (stereo not given)	10	8	-5	-7	5	3	.	.
Cn1nnnc1Sc1ncnc2scc(-c3ccc4c(c3)OCO4)c12	-1	-20	-5	12	71*	.	37	.
Cc1cc(C(=O)CN2C(=O)C(=O)N(Cc3ccccc3)C2=O)c(C)n1-c1ccccc1F	-7	-26	4	-3	52*	60	51*	51*
COc1cc(F)cc(-c2ccc3c(c2)c(-c2cccs2)c(-c2cc(OC)cc(OC)c2)n3C)c1	47	6	1	-2	54*	?	55*	57*
O=S(=O)(NCCOc1ccccc1F)c1cccc(Br)c1	-3	4	-6	5	22	2	.	.
CCCCN1C(C(=O)Nc2ncccn2)=C(O)c2ccccc2S1(=O)=O	-6	13	-7	-2	25	-11	.	.
CCc1ccc(OCC(O)CN2CCC(CN3C(=O)c4cccc5cccc(c45)C3=O)CC2)cc1 (stereo not given)	21	-27	1	-8	77*	45	33	61*
CN(c1ccccc1)S(=O)(=O)c1cccc(C(=O)NCCCN2CCCC2=O)c1	16	16	-8	-4	-13	-2	.	.
CCN1CCC(O)(C#Cc2ccccc2)CC1	-11	10	1	-5	9	0	.	.
C=CCC(Nc1ccccc1)C12C=CC(O1)C(C(=O)OC)=C2C(=O)OC (stereo not given)	7	-57	-9	2	89*	64	46*	31
CS(=O)(=O)c1nc(S(=O)(=O)c2ccc(Cl)cc2)c(N2CCOCC2)s1	14	0	-16	4	57*	-6	13	.
Cc1cc(-c2ccc(C)c(S(=O)(=O)N3CCN(c4ccc(F)cc4)CC3)c2)on1	40	-55	0	-5	42	27	.	.

From PubChem
